SENP6 block = SENP6 protease inhibitors, primary screen, biochemical, luminescence, uHTS; Sentrin-specific protease 6 (Homo sapiens), Q9GZR1; Recombinant SENP6 catalytic domain, aminoluciferin luminescence; inhibition, % at 10 µM; 330,000 tested, 1.8% active; AID 2599, 2010;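 active = inhibition above about 50% at the single tested dose, limit read from the data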;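 note: plate controls were DMSO wells with enzyme for no effect and DMSO wells lacking enzyme for full effect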
SENP8 block-1 = SENP8 protease inhibitors, primary screen, biochemical, luminescence; AID 2540, 2010; inhibition, % at 10 µM; 330,000 tested, 1.2% active; purified SENP8, Z-RLRGG-aminoluciferin cleavage; in the data active = inhibition above about 50%
Target sequence (Q96LD8 whole entry, looked up): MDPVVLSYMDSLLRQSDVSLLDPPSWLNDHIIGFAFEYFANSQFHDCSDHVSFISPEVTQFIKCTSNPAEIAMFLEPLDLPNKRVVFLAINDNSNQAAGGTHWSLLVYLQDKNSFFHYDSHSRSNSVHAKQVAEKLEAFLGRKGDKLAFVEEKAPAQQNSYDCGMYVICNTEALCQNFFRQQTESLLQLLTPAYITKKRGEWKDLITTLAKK
PPC-1+TRAIL kill = compounds killing PPC-1 cancer cells with TRAIL present, primary screen, TRAIL potentiator project, ATPLite luminescence, uHTS; PPC-1 cells + TRAIL, ATPLite viability luminescence; cell killing (% activity), % at 4 µM or 5 µM; 220,000 tested, 0.41% active; AID 1443, 2008;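 active = cell killing above 50% in the first pass at 4 µM, then a duplicate retest at 5 µM averaging 50% or more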;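 note: plate controls were cells with TRAIL plus DMSO for no effect and medium-only wells lacking cells for full effect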
C8 TRAIL sens = viability loss with TRAIL in NB7+C8 cells, primary screen, TRAIL sensitizer project, cell-based, ATPlite luminescence | inhibition (viability loss, TRAIL sensitization), % at 10 µM | 360,000 tested, 1% active | AID 624354, 2012;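 active = compounds causing at least 50% loss of cell viability in the single-dose screen, relative to plate controls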
SENP7 block = SENP7 protease inhibitors, primary screen, biochemical, luminescence, uHTS; Sentrin-specific protease 7 (Homo sapiens), Q9BQF6; recombinant SENP7, Z-RLRGG-aminoluciferin luminescence, 40 min; inhibition, % at 5 µM; 330,000 tested, 1.5% active; AID 434973, 2010;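 active = inhibition above about 50% at the single test dose, limit read from the data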;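 note: plate controls were DMSO with enzyme for no effect and no enzyme buffer wells for full effect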
Target sequence (Q9BQF6 706-1050 limits assumed): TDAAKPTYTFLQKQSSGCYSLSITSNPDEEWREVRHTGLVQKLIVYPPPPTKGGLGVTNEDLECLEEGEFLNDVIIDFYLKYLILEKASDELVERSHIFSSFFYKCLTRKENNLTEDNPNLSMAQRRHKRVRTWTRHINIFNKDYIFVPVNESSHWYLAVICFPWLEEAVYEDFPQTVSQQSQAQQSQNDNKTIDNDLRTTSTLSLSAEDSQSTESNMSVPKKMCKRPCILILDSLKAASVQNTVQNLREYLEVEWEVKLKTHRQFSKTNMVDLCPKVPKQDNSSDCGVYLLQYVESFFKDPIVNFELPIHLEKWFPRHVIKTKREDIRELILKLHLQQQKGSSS
SENP8 block-2 = human SENP8 protease inhibitors, primary screen, biochemical, fluorescence, Nedd8 protein substrate, uHTS | inhibition, % at 20 µM | AID 602440, 2012 | Sentrin-specific protease 8 (Homo sapiens), Q96LD8 | 360,000 tested, 0.64% active | recombinant SENP8; in the data active = inhibition mostly above about 40%, no sharp cut-off; inactive = mostly below about 27%
The depositor's hits bear a star; i = inactive; . = not tested or not shown; ! = not confirmed by another sample. Most compounds without a hit are left out; they make up all but 3% or so of the library.

SMILES	SENP6 block	SENP8 block-1	PPC-1+TRAIL kill	C8 TRAIL sens	SENP7 block	SENP8 block-2
COc1ccccc1N(Cc1ccccc1)S(=O)(=O)c1cccc(C(=O)Nc2cc(C)ccn2)c1	42	26	.	61*	-2	11
COc1ccc(CN(CCC(c2ccccc2)c2ccc(OC(C)C)cc2)C(=O)CCl)cc1OC (stereo unspecified)	18	2	4	96*	-3	4
O=C(CCl)N1N=C(c2ccco2)CC1c1cccs1 (stereo unspecified)	.	.	5	92*	.	9
Cc1ccc2c(c1C)-c1c(ccc(C)c1C)C(=O)C2=O	.	.	.	58*	.	-19
N#C/C(=C\c1ccccc1)C(=O)N(c1ccccn1)C1CCCCC1	-26	-8	59*	-13	-6	5
CN(C)c1ccc(CNC(=O)C2(C)Cc3c(-c4cccc(C(N)=O)c4)ccnc3O2)cc1 (stereo unspecified)	.	.	.	5	.	24
O=C(/C=C\Nc1ccc2c(c1)OCO2)c1ccc(Cl)s1	13	18	37	73*	71*	19
Nc1ccn([C@@H]2O[C@H](CNCc3cccc4c3sc3ccccc34)[C@@H](O)[C@H]2O)c(=O)n1	.	.	.	1	.	12
CC1=NN(c2nc(-c3ccc(C)cc3)cs2)C(=O)C1N=Nc1ccc2ccccc2c1 (stereo unspecified)	11	-2	10	34	5	55*
O=C(O)c1ccc(N/N=C/C2=Cc3ccccc3OC2)cc1	101*	98*	13	-16	99*	-231
O=C(Nc1cccc(F)c1)c1ccc2c(c1)OCO2	86*	71*	42	8	90*	26
N#C/C=C1/NC(=O)c2ccccc2S1	-1	-4	20	-7	7	44*
COc1ccc(CCn2c(N)c(C(=O)NCc3ccco3)c3nc4ccccc4nc32)cc1	25	14	2	-44	19	-361
O=C1Cc2c(-c3ccccc3)cc(-c3cccc(Cl)c3)nc2-c2ccccc2N1	.	.	.	64*	.	-5
COc1ccc(OC)c(C(=O)COC(=O)c2cccnc2SC)c1	-1	7	.	-4	-6	-194
COc1ccc2cc(C3=CC(=O)CCC3)ccc2c1	.	.	.	29	.	i
Cc1cc(NC(=O)COC(=O)COc2ccc3c4c(c(=O)oc3c2)CCC4)no1	2	2	7	-3	-3	-140
CCN1CCN(c2c(Cl)cccc2NC(=O)c2ccc([N+](=O)[O-])o2)CC1	0	0	.	59*	18	14
O=C1c2cccc(Sc3ccccc3)c2C(=O)c2c(Sc3ccccc3)cccc21	10	12	12	2	-1	52*
COc1ccc2cc([C@H](C)C(=O)N(C)Cc3ccccc3N3CCCC3)ccc2c1	-31	-13	.	-1	-12	-11
CCc1nnc(NC(=O)CSc2nc(C)c3c(c2C#N)CCCC3)s1	-17	-9	57*	66*	1	-314
Cc1nn(-c2ccccc2)c(C)c1-c1cc(C(=O)N/N=C/c2ccc(O)cc2)[nH]n1	6	0	3	50*	1	-22
COc1cccc2c1C(=N)c1c(O)c3c(c(O)c1C2=O)CC(O)(C(C)=O)CC3OC1CC(N)C(O)C(C)O1 (stereo unspecified)	.	.	.	50	.	38
Cc1cc2nc(-c3ccc(SCC(=O)Nc4ccc(S(=O)(=O)N5CCCC5)cc4)nc3)[nH]c2cc1C	2	-3	63*	72*	8	-288
CCN(c1ccccc1)S(=O)(=O)c1ccc(Cl)c(NC(=O)COC(=O)c2cc(O)c3ccccc3c2O)c1	62*	32	32	.	12	.
SMILES	SENP6 block	SENP8 block-1	PPC-1+TRAIL kill	C8 TRAIL sens	SENP7 block	SENP8 block-2
Fc1ccc(-n2nnc(-c3ccccc3Cl)n2)cc1	1	-3	.	10	2	-1
O=C(COC(=O)c1n[nH]c(=O)c2ccccc12)Nc1cccc(S(=O)(=O)N2CCOCC2)c1	.	.	.	-9	.	12
CC(C)CC(=O)Nc1nc2c(c(=O)[nH]1)CCCC2	-13	-3	19	62*	4	21
COc1ccc(CN=C2NN=C(c3ccc(Cl)cc3)CS2)cc1	-8	-5	16	10	-7	15
C=CCn1c(O)c(N=NC(=S)Nc2cccc(C)c2)c2ccccc21	10	-3	29	24	-3	42*
CCN(C(=S)Nc1cccnc1)c1ccccc1	7	-2	-7	2	11	12
CCCCn1c(N)c(N(CCOC)C(=O)CSc2n[nH]c(-c3ccc(C)cc3)n2)c(=O)[nH]c1=O	1	-3	.	1	0	5
CC(C)(C)c1ccc(O)c(O)c1	2	-4	.	-19	4	16
CN(C(=O)CN1C(=O)c2cccc(N)c2C1=O)C1CCCCC1	9	-6	.	8	-7	i
Nc1c(Cl)ncnc1N/N=C/c1ccc(O)cc1	96*	95*	8	40	96*	-137
CC(C)c1ccc2c(c1)CC[C@H]1[C@](C)(CN)CCC[C@]21C	.	.	.	68*!	.	12
O=C(N[C@@H](Cc1ccccc1)C(=O)OCc1ccccc1)c1ccco1	-13	-12	.	-2	6	6
CC(=O)Nc1cc(-c2cccc(F)c2)cn2c(-c3ccccc3)cnc12	.	.	.	-2	.	-420
CCCCC(=O)c1ccc(O)cc1	-16	-12	-7	-1	-2	16
CCc1ccc(C2=NN(C(=O)OC)C(O)(C(F)(F)F)C2)cc1 (stereo unspecified)	20	14	35	55*	25	11
CC1CCCN(C2=C(NS(=O)(=O)c3ccc(Cl)cc3)C(=O)c3ccccc3C2=O)C1 (stereo unspecified)	32	12	26	-1	12	60*
CC(=O)N1Cc2ccccc2CC1C(=O)NCc1ccccc1F (stereo unspecified)	-10	3	.	-5	-3	6
COc1ccc(-n2c(C)nn(C)c2=O)cc1	-5	-7	4	-9	-6	4
Cc1c(C(=O)OCC(=O)Nc2ccc(N3CCOCC3)cc2)oc2ccccc12	6	0	.	12	4	-3
CSc1nc(NCCN(C)C)c2sc3nc(-c4ccco4)c4c(c3c2n1)CCC4	.	.	.	83*	.	-430
O=C(Nc1ccc2c(c1)OCO2)c1n[nH]c(=O)c2ccccc12	67*	38	29	2	62*	20
COc1cc(/C=C/c2nc3ccccc3c(=O)[nH]2)cc(OC)c1OC	-13	15	.	10	-3	-296
CCOc1cc(/C=C/c2cc(C(=O)O)c3ccccc3n2)ccc1OC	-2	3	28	58*	3	-416
CCOC(=O)c1nnn(CC(=O)N2N=C(c3ccccc3)CC2c2ccccc2)c1C(=O)OCC (stereo unspecified)	-10	-8	28	9	-18	7
Cc1ccc(C(=O)O/N=C(\N)c2cccc([N+](=O)[O-])c2)cc1	44	12	20	56*	49	14

Screening results as filed in PubChem BioAssay.
